Among the data in PubChem BioAssay are composite z-score and z-score values, retold here.

Activity calls are given as the source filed them.

Test [1] relates to PRMT1 (protein arginine N-methyltransferase 1). As to the kind of experiment: small molecules binding arginine methyltransferase PRMT1 – biochemical, small-molecule microarray, 635 nm fluorescence, primary screen (AID 1088).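 Also: binding of Prmt1 protein to compounds spotted on small-molecule microarray slides.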 The conditions noted are these: higher = more signal.
Test [2] in a line: growth effects on S. cerevisiae YJM789 – YJM789 clinical isolate, OD600, 24 h, basal, primary screen (AID 1089).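 Also: growth of clinical yeast isolate S. cerevisiae YJM 789 seeded 1000 cells per well; test concentration not given here.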 The following applies: higher = more signal, called active from +8 up or from −8 down.
Test [3] is described as follows: S. pombe growth modifiers, basal conditions – strain 972, OD600, 24 h, no modulator, primary screen (AID 1090).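 Also: basal condition with compound alone and no growth modifier present; test concentration not given here.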 The following applies: S. pombe 972 growth, higher = more signal, called active from +8 up or from −8 down.
Test [4] is described as follows: budding yeast growth modifiers under rapamycin – strain BY4716, OD600, 96 h, primary screen (AID 1091). Also: test concentration not given here. The conditions noted are these: S. cerevisiae BY4716 + rapamycin, higher = more signal, called active from +8 up or from −8 down.
For test [5], the target named is Torsin-1A-interacting protein 2 (Homo sapiens) (UniProt Q8NFQ8). As to the kind of experiment: small molecules binding lysate-expressed LULL1 – cell lysate, human LULL1 lysate, 635/667 nm fluorescence, primary screen (AID 1092).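 Also: probe is lysate of COS7 cells overexpressing human LULL1; score merges per-feature 667 nm fluorescence with signal-to-noise.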 The conditions noted are these: small-molecule microarray, hLULL1 lysate binding, 635 nm fluorescence; higher = more signal.
Sequence of Torsin-1A-interacting protein 2 (Homo sapiens) (Q8NFQ8 whole entry, looked up): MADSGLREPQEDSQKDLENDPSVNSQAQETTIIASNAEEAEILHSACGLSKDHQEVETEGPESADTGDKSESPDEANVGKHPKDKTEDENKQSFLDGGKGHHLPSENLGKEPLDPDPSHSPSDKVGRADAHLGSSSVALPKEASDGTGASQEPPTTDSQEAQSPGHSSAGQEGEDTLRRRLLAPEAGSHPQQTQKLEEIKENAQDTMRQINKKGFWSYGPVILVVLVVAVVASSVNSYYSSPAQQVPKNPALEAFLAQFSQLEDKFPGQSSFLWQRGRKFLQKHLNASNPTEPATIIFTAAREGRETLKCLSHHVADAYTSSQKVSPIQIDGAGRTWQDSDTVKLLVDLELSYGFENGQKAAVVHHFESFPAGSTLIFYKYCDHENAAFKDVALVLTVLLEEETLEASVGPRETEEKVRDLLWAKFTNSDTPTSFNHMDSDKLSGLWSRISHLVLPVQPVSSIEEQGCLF
The nature of test [6]: optical density change of DRC41 E. coli – strain DRC41, OD650, 24 h, E. coli filamentation project, primary screen (AID 1093).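 Also: MC1000 strain lacking acrAB efflux and sulA so SOS filamentation is blocked; test concentration not given here.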 The following applies: E. coli DRC41 growth, higher = more signal, called active from +8 up or from −8 down.
Test [7] can be described thus: probe aLefty2 binding to arrayed compounds – biochemical, biotinylated probe, 635/667 nm fluorescence, primary screen (AID 1094).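 Also: score merges spot fluorescence near 667 nm with spot signal-to-noise ratio.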 The following applies: small-molecule microarray, higher = more signal.
Test [8] deals with Noggin (protein binding on small-molecule microarray). As to the kind of experiment: small molecules binding Noggin protein – biochemical, 635/667 nm fluorescence, primary screen (AID 1095).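 Also: score merges 667 nm feature fluorescence with signal to noise over triplicate slides.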 The conditions noted are these: 635 nm fluorescence, higher = more signal.
Test [9] concerns the target Neurogenic locus notch homolog protein 3 (Homo sapiens) (UniProt Q9UM47). As to the kind of experiment: small molecules binding NOTCH3 protein – biochemical, 635/667 nm fluorescence, primary screen (AID 1096). The conditions noted are these: small-molecule microarray, 635 nm fluorescence, higher = more signal.
Test [10] in a line: probe aEGFR binding to arrayed compounds – biochemical, biotinylated probe, 635/667 nm fluorescence, primary screen (AID 1097).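 Also: probe is a biotinylated anti-EGFR antibody binding compounds printed on slides; score combines fluorescence near 667 nm and signal to noise of each spot.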 The following applies: small-molecule microarray, higher = more signal.
Test [11] has as its system Plasmodium falciparum Sir2 (PF13_0152, Sir2A). As to the kind of experiment: Plasmodium falciparum Sir2A binding compounds – biochemical, small-molecule microarray, 635 nm fluorescence, primary screen (AID 1098).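 Also: score merges spot fluorescence intensity with its signal-to-noise ratio.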 The conditions noted are these: fluorescence 635 nm, higher = more signal.
Test [12] in a line: probe aDKK1 binding to arrayed compounds – biochemical, biotinylated probe, 635/667 nm fluorescence, primary screen (AID 1099).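 Also: score merges 667nm spot fluorescence with signal to noise across triplicate slides; reference of the scale not given here.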 The conditions noted are these: small-molecule microarray, higher = more signal.
Test [13] is described as follows: probe aCHRDL2 binding to arrayed compounds – biochemical, biotinylated probe, 635/667 nm fluorescence, primary screen (AID 1100). The conditions noted are these: small-molecule microarray, higher = more signal.
Test [14] can be described thus: change in splice reporter luminescence, either direction, cell-based, HEK293, spliceosome inhibition project, primary screen (AID 1101).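 Also: HEK293 cells carrying a splicing-competent luciferase reporter gene; test concentration not given here.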 The conditions noted are these: HEK293 splicing luciferase reporter, 24 h, higher = more signal, called active from +8 up or from −8 down. On the technique in general: A reporter such as luciferase makes a cellular process visible.

Test [15] has as its target Fibroblast growth factor 10 (Homo sapiens) (UniProt O15520). As to the kind of experiment: compounds binding fibroblast growth factor 10 – biochemical, small-molecule microarray, 635 nm fluorescence, primary screen (AID 1102). The conditions noted are these: FGF10 binding, fluorescence 635 nm, higher = more signal.
The test system of test [16] is glycogen synthase kinase-3 (GSK3A per assay name; protocol says GSK3B). As to the kind of experiment: compounds binding glycogen synthase kinase-3 – biochemical, small-molecule microarray, 635 nm fluorescence, GSK3A, primary screen (AID 1103). Also: the record names both GSK3A and GSK3B. The following applies: fluorescence 635 nm, higher = more signal.
For test [17], the target named is Epidermal growth factor receptor (Homo sapiens) (UniProt P00533). As to the kind of experiment: compounds binding epidermal growth factor receptor – biochemical, small-molecule microarray, 635 nm fluorescence, primary screen (AID 1104).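 Also: score merges 667 nm emission intensity with spot signal to noise over triplicate slides.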 The following applies: EGFR binding, higher = more signal.
Sequence of Epidermal growth factor receptor (Homo sapiens) (P00533 whole entry, looked up): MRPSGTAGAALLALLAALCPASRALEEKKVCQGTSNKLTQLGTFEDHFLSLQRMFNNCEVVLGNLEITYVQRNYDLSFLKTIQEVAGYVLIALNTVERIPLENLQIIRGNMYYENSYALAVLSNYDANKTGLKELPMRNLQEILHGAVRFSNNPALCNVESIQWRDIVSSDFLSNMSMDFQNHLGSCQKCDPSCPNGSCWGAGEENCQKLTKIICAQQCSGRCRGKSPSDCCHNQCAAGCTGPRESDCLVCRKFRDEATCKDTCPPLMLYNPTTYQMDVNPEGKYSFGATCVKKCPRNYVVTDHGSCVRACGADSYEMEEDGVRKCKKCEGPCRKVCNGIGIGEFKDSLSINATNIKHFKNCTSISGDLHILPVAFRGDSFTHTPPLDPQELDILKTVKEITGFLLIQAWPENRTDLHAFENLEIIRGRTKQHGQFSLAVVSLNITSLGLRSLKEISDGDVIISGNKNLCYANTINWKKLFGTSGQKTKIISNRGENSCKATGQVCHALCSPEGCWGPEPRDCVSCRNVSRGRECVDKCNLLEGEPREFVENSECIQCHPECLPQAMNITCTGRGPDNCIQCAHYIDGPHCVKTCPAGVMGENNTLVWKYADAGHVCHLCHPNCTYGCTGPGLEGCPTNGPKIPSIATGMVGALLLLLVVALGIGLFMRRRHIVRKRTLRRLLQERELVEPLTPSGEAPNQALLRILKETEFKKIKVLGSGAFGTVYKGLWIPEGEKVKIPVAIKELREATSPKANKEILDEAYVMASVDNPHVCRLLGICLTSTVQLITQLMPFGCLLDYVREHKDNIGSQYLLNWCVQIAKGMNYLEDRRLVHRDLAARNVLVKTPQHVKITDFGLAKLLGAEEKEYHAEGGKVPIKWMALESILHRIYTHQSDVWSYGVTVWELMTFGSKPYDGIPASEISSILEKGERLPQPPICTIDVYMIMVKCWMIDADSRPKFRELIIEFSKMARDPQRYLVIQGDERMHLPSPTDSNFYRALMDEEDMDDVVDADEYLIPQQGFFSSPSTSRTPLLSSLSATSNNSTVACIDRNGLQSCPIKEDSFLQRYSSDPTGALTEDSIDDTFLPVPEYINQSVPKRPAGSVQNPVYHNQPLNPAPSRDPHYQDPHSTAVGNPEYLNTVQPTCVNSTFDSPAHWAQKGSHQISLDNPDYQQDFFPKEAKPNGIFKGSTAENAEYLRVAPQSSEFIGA
The target of test [18] is Follistatin-related protein 3 (Homo sapiens) (UniProt O95633). As to the kind of experiment: compounds binding follistatin-related protein 3 – biochemical, small-molecule microarray, 635 nm fluorescence, primary screen (AID 1105).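 Also: score merges emission near 667 nm and signal to noise per printed spot across three slides.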 The following applies: FSTL3 binding, higher = more signal.
Sequence of Follistatin-related protein 3 (Homo sapiens) (O95633 whole entry, looked up): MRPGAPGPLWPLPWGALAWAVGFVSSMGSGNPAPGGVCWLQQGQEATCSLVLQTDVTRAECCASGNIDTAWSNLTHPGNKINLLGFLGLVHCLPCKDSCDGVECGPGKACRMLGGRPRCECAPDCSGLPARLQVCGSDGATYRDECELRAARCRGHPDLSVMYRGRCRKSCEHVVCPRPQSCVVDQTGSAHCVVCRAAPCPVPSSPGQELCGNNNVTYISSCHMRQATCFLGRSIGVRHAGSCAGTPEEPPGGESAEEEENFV
The target in test [19] is Dickkopf-related protein 1 (Homo sapiens) (UniProt O94907). As to the kind of experiment: small molecules binding DKK1 protein – biochemical, small-molecule microarray, 635 nm fluorescence scan, primary screen (AID 1106).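 Also: score merges emission near 667 nm with signal to noise over three replicate slides.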 The conditions noted are these: higher = more signal.
Sequence of Dickkopf-related protein 1 (Homo sapiens) (O94907 whole entry, looked up): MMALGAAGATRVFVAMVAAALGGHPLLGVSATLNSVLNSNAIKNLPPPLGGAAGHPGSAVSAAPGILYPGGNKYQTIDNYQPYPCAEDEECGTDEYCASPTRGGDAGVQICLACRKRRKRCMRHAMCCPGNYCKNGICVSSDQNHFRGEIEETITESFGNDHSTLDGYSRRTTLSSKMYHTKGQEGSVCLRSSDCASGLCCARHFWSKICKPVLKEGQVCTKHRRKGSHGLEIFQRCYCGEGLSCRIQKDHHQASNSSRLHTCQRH
Test [20] concerns Inhibin beta A chain (activin A). As to the kind of experiment: small molecules binding activin A – biochemical, small-molecule microarray, 635 nm fluorescence scan, primary screen (AID 1107).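 Also: mouse activin A protein probed at 4.33 µg/mL on printed slides; score merges bound-protein fluorescence near 667 nm with spot signal-to-noise.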 The conditions noted are these: INHBA, higher = more signal.

Sequence of Neurogenic locus notch homolog protein 3 (Homo sapiens) (Q9UM47 whole entry, looked up): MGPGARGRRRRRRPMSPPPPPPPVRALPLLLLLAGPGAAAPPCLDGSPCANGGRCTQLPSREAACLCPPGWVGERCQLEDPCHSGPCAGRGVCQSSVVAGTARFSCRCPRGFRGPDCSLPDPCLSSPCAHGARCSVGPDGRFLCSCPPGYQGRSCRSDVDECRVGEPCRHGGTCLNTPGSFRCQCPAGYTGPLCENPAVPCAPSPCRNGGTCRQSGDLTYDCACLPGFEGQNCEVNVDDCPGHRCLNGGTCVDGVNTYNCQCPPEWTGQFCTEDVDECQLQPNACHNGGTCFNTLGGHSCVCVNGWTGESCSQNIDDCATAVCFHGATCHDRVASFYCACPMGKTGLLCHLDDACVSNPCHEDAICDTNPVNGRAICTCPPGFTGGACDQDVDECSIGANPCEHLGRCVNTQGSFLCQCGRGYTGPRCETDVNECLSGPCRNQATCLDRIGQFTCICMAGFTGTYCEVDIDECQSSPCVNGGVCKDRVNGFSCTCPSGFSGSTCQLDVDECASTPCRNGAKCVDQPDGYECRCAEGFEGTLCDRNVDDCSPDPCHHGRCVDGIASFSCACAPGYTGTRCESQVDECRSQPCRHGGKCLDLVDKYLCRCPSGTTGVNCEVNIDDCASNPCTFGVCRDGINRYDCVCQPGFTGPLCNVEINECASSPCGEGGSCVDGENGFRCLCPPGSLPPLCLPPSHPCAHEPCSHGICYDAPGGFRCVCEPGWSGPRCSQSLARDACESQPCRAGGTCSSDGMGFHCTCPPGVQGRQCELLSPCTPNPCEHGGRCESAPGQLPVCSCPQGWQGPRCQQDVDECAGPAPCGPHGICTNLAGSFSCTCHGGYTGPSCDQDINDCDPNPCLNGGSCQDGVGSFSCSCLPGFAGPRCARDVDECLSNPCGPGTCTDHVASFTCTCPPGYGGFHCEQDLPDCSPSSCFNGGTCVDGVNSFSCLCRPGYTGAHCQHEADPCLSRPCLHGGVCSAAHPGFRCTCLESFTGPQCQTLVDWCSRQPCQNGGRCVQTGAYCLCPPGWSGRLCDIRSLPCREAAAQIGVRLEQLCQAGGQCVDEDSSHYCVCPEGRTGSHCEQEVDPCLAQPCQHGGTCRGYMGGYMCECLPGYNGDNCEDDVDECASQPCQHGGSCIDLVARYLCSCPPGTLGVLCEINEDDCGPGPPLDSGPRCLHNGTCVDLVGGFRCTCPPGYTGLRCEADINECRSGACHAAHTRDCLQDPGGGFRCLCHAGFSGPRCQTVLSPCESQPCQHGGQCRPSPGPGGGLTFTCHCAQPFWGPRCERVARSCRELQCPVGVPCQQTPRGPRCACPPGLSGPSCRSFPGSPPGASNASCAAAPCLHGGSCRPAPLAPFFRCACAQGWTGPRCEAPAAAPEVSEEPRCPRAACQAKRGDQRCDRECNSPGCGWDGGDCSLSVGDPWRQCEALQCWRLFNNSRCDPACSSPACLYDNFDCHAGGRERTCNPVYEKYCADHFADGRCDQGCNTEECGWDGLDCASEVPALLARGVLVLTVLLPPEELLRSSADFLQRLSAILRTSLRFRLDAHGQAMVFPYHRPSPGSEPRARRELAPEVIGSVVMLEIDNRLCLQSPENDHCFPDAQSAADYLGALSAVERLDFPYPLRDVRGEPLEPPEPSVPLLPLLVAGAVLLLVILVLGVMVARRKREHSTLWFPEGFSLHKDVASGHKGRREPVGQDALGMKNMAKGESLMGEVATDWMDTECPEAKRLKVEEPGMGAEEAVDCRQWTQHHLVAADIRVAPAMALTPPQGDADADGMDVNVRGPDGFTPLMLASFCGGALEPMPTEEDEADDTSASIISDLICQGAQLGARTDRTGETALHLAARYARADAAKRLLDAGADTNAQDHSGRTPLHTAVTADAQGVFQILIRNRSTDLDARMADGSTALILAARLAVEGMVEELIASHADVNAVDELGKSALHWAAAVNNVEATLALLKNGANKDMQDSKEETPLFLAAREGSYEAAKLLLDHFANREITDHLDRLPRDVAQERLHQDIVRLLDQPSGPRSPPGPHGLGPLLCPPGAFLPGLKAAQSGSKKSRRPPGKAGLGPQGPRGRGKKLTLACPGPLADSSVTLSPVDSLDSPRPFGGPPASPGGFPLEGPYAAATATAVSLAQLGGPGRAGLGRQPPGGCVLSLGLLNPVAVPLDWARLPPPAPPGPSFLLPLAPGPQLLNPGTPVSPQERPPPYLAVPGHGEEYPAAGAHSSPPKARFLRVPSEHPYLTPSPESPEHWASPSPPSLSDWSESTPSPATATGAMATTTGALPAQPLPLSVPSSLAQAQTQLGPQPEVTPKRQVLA
Sequence of Fibroblast growth factor 10 (Homo sapiens) (O15520 whole entry, looked up): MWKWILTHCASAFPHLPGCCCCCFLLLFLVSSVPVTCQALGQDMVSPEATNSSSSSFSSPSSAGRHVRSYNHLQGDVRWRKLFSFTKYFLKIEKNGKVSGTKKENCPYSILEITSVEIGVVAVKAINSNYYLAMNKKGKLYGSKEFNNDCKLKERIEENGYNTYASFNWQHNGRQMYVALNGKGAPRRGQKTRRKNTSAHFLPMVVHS

Regarding `O=C(Cc1ccccc1)[C@H]1C2C=CCCC(c3ccccc3)=C2CN1Cc1ccccc1` (stereo not given in full), the composite z-score was 0.044 in test [1]; -0.862 in test [5]; -0.207 in [7]; -0.0884 in test [8]; -0.433 in [9]; -0.0828 in test [10]. Also, the composite z-score in test [11] was -0.313; in test [12], -0.138; in [13], -0.191; in test [15], -0.0435; in [16], -0.117; in [17] it was -0.097. Besides, the composite z-score in test [18] was -0.137; in [19], 0.191; in [20] it was 0.707. The z-score in [2] is -0.213 (inactive); in test [3], -1.29 (inactive); in test [4], -0.481 (inactive); in test [6] it was 2.42 (inactive); in test [14], -0.445 (inactive).
As to `[N-]=[N+]=Nc1ccccc1C[C@]1(C(=O)O)COC(c2ccc(OCCCO)cc2)=N1`, the composite z-score in [1] was -0.767; in test [5], 1.66; in test [7], -0.195; in [8], -0.476; in test [9] it was -0.609; in test [10], -0.0079. Moreover, the composite z-score in test [11] was 1.15; in [12], 0.336; in [13], 0.829; in test [15], -0.51; in [16], -1.1; in test [17], -0.473. Further, the composite z-score in test [18] was -0.543; in test [19], -0.885; in test [20] it was 0.764. The z-score in test [2] is -0.458 (inactive); in test [3], -0.88 (inactive); in test [4], 0.559 (inactive); in test [6] it was -0.408 (inactive); in [14], -1.08 (inactive).
Take `[N-]=[N+]=Nc1ccccc1C[C@@]1(C(=O)NCCN2CCOCC2)N=C(c2ccc(OCCCO)cc2)O[C@@H]1c1ccccc1N=[N+]=[N-]`: the composite z-score in [1] was found to be 1.55; in [5], 3.19; in test [7] it was 0.0672; in [8], 0.325; in [9], 0.811; in test [10], 0.0045. The composite z-score in test [11] is 1.53; in test [12] it was 0.664; in test [13], 1.04; in test [15] it was 0.968; in test [16] it was 1.31; in test [17], -0.172. Besides, the composite z-score in test [18] stood at 0.453; in test [19], 0.136; in test [20], 0.691. In addition, the z-score in test [2] is -2.36 (inactive); in test [3], -14.1 (active); in test [4], -0.321 (inactive); in test [6], -0.485 (inactive); in [14], -0.222 (inactive).
In the case of `COC(=O)[C@@]1(Cc2ccc(F)cc2)[C@H]2c3cc(C(=O)N4CCCC4)n(CCc4c[nH]c5ccccc45)c3C[C@H]2CN1C(=O)c1ccccc1`, the composite z-score was 1.38 in test [1]; 3.42 in test [5]; 0.323 in test [7]; 0.462 in test [8]; 1.01 in [9]; 0.0688 in [10]. The composite z-score was determined as 0.539 in test [11]; 0.948 in test [12]; 1.03 in test [13]; 0.894 in test [15]; 1.32 in [16]; 0.549 in [17]. Further, the composite z-score in [18] was determined as 1.21; in test [19] it was 0.113; in test [20] it was 0.834. In addition, the z-score is 0.519 (inactive) in test [2]; 1.68 (inactive) in test [3]; 7.25 (inactive) in test [4]; -1.3 (inactive) in test [6]; -0.593 (inactive) in test [14].
Regarding `Cc1ccccc1C(O)C1C=CC2C(=O)NC(=O)C2N1Nc1ccccn1` (stereo not given), the composite z-score is 0.049 in [1]; 1.6 in test [5]; 0.0361 in test [7]; 0.232 in test [8]; -0.308 in test [9]; 0.092 in test [10]. Besides, the composite z-score is 0.105 in test [11]; 0.145 in [12]; 0.397 in test [13]; -0.209 in test [15]; 0.0301 in test [16]; 0.262 in test [17]. Besides, the values for the composite z-score in test [18], in test [19] and in test [20] were 0.056, 0.144 and 0.605, respectively. Further, the z-score in [2] was 0.833 (inactive); in test [3], 0.459 (inactive); in test [4] it was 0.0715 (inactive); in test [6], -0.957 (inactive); in test [14], 1.55 (inactive).
